FLuc modulator: qHTS profiling assay for firefly luciferase inhibitor/activator using purifed enzyme and Km concentrations of substrates (counterscreen for miR-21 project) | Luciferin 4-monooxygenase (Photinus pyralis), P08659 | Potency, µM (series often up to 57.5 µM), without a hit: at the highest dose activity change, negative = inhibition, actives largely listed as inhibitors | 6.9% of 360,000 active | AID 588342, 2011 | purified FLuc, Km substrates, luminescence inhibition;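 further: plate controls were vehicle for no effect and reference inhibitor for full effect; nearly all actives have a fitted effect of over 55% in size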
Target sequence (P08659 whole entry, looked up): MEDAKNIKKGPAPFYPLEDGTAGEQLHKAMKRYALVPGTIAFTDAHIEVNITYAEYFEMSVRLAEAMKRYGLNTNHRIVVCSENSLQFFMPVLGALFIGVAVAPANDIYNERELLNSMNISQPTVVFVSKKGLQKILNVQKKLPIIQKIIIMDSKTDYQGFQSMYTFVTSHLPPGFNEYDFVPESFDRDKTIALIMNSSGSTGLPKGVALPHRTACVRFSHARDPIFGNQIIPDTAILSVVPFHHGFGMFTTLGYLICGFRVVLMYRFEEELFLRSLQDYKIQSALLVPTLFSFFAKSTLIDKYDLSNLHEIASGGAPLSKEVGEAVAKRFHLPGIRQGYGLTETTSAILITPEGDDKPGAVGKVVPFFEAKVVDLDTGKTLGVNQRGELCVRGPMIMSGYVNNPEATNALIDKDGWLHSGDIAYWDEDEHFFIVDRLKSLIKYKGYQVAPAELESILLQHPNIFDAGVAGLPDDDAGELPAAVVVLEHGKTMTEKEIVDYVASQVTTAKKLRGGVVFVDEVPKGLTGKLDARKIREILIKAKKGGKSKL
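Purified P. pyralis luciferase (10nM final) with 10uM D-luciferin and 10uM ATP (Km levels) in 50mM Tris acetate pH 7.5, 10mM Mg acetate, 0.01% Tween-20, 0.05% BSA; qHTS 6-point titration, ~60 µM downward; luminescence read.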
uPA surface inh: qHTS for Inhibitors of Cell Surface uPA Generation | 0.31% of 330,000 active | Potency, µM (highest dose often 38.3 µM), without a hit: at the highest dose activity change, negative = inhibition, actives largely listed as inhibitors | cell surface uPA generation assay, qHTS; active means well fitted inhibition curve with a large enough effect; inconclusive means small, poorly fitted or top-dose-only effect; inactive means no such curve, though single readings can be large or run the other way; tested in mouse RAW 264.7 cells; further: on the % scale 0 is the no-effect control and ±100 the full control effect; nearly all actives have a fitted effect of over 55% in size
Rab9 prom act: qHTS Assay for Rab9 Promoter Activators; Huh7 Rab9 promoter-luciferase reporter, luminescence, 24 h; Potency, µM (top dose mostly 9.22 µM), for the others: at the highest dose activation, negative = inhibition, actives largely listed as activators; 2.8% of 320,000 active; further: % of control where 0% means no effect; nearly all actives have a fitted effect of over 60% in size
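Luminescence from Amplite-detected luciferase (10 minutes, ambient) reports Rab9 promoter activation. Before that, stable Rab9-luciferase Huh7 cells (1500/well, reduced-serum OP-MEM I plus 10% FBS) were exposed to compound for 24 hours at 37C.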
ELG1 genotoxic: qHTS screen for small molecules that induce genotoxicity in human embryonic kidney (HEK293T) cells expressing luciferase-tagged ELG1 | HEK293T ELG1-luciferase reporter, luminescence, 16 h | Potency, µM (titrated, usually from 46 µM), inactives show top-dose activity change, positive = activation, usual class: activators | 1.3% of 330,000 active | AID 504466, 2011; further: % of control where 0% means no effect; nearly all actives have a fitted effect of over 60% in size
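After overnight (16 hr) compound treatment at 37 °C, ELG1-luciferase HEK293T cells were lysed with ONE-Glo; luminescence quantified 30 min later at room temperature.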
NPC1 prom act: qHTS Assay for NPC1 Promoter Activators; Huh7 NPC1 promoter luciferase reporter, 24 h; Potency, µM (top dose mostly 9.22 µM), for inactives: at the top dose activation, most hits filed as activators; 2.4% of 320,000 active; further: % of control where 0% means no effect; nearly all actives have a fitted effect of over 60% in size
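Luminescence from an NPC1 promoter-driven luciferase reporter in stably transfected Huh7 cells was measured after 24 h compound treatment at 37 °C, followed by 10 min ambient incubation with luciferase detection reagent.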
SMN2 splice up: qHTS Assay for Enhancers of SMN2 Splice Variant Expression; HEK293 SMN2-luciferase splicing reporter, luminescence, 30-36 h; Potency, µM (highest dose often 46.1 µM), inactives show at the highest dose activity change, positive = activation, most hits filed as activators; 2.8% of 210,000 active; further: % of control where 0% means no effect; nearly all actives have a fitted effect of over 55% in size
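qHTS luciferase splicing reporter: luminescence rises when SMN2 exon 7 is included in transfected HEK293 cells. Compound exposure lasted 30-36 h at 37C, with 4.5 mM final sodium butyrate as control, followed by a ONE-Glo read.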
An asterisk follows results filed as active. Sampled rows, rich in hits. Any-hit rate of the full collection: about 7.3%. Unless noted, the call rests on the fitted dose curve; in most records, active means well fitted curve in the direction sought with a large enough effect; inconclusive means small, poorly fitted or top-dose-only effect, or another doubt; inactive means no such curve, though single readings can be large; an effect the other way counts as inactive or inconclusive. Potency means the concentration at half of the fitted maximal effect.

COc1ccc(NC(=O)CSc2nnc(NC(=O)c3ccccc3C(=O)O)s2)cc1 was read as FLuc modulator 26.9µM*, uPA surface inh 0.6%, Rab9 prom act -4.9%, ELG1 genotoxic -1.8% and NPC1 prom act -1.3%.
`Cc1ccc(-n2ncc3c2CCCC3NC(=O)CCCN2CCCCC2=O)cc1C` (centres undefined) gave FLuc modulator -4.4%, uPA surface inh 8.1%, Rab9 prom act 5.1%, ELG1 genotoxic -3.5% and NPC1 prom act -4.0%.
`O=C(CN1C(=O)c2cccc3cccc1c23)Nc1ccccc1Br` gave FLuc modulator 5.2% and SMN2 splice up -7.5%.
Cc1ccc(N/C=C/C(=O)c2ccco2)c(O)c1 was read as FLuc modulator 0.757µM*, uPA surface inh inconclusive, Rab9 prom act 1.78µM*, ELG1 genotoxic 3.66µM* and NPC1 prom act 3.16µM*.
Screening Cc1ccc2occ(CC(=O)N(Cc3ccccc3Cl)C3CCS(=O)(=O)C3)c2c1 (centres undefined) returned FLuc modulator 0.1% and SMN2 splice up -5.5%.
Cc1ccc(/C=N/NC(=O)c2ccc(Br)o2)s1 was read as FLuc modulator inconclusive, uPA surface inh -5.1%, Rab9 prom act inconclusive, ELG1 genotoxic inconclusive, NPC1 prom act inconclusive and SMN2 splice up 15.8µM*.
CN1CCN(c2ccnc(-c3ccccc3C(F)(F)F)n2)CC1 was read as SMN2 splice up -26.5%.
COc1cccc2cc(C(=O)Nc3cccc(C)n3)c(=O)oc12 was read as FLuc modulator 0.213µM*, uPA surface inh -3.6%, Rab9 prom act inconclusive, ELG1 genotoxic 2.31µM*, NPC1 prom act 22.4% and SMN2 splice up -8.3%.
CC(=O)OCc1nc2ccccc2s1 was read as FLuc modulator 5.36µM*, Rab9 prom act 14.6%, ELG1 genotoxic inconclusive, NPC1 prom act 14.0% and SMN2 splice up -4.6%.
`CC(C)C(=O)Nc1nnc(SCc2cc(=O)n3ccccc3n2)s1` gave FLuc modulator -6.0%.
For Cc1ccnc(NC(=O)COc2ccc3c(c2)CCC3)c1 the results were FLuc modulator 0.213µM*, uPA surface inh 3.3%, Rab9 prom act 2.51µM*, ELG1 genotoxic 2.06µM* and NPC1 prom act 3.16µM*.
O=C(OCC(=O)N1CCCC1)c1ccccc1O was read as FLuc modulator 15.1µM*, uPA surface inh 1.6%, Rab9 prom act inconclusive, ELG1 genotoxic inconclusive and NPC1 prom act 2.82µM*.
Screening CN(C)c1ccc(CNc2ncc(Br)cc2Br)cc1 returned FLuc modulator 19µM*, uPA surface inh 8.1%, Rab9 prom act 7.0%, ELG1 genotoxic 10.9%, NPC1 prom act 18.6% and SMN2 splice up 16.5%.
CNC(=S)Nc1cccc2[nH]ncc12 was read as FLuc modulator 0.1%, uPA surface inh -1.9%, Rab9 prom act -6.2%, ELG1 genotoxic -0.5%, NPC1 prom act 0.1% and SMN2 splice up -4.4%.
Screening Cc1ccc(Cl)cc1-n1ncc2c(NC3CCCCCC3)ncnc21 returned FLuc modulator -0.4%.
Screening COc1cccc(/C=N/NC(=O)N/N=C/c2cccc(OC)c2O)c1O returned FLuc modulator 4.26µM*, uPA surface inh -8.5%, Rab9 prom act -2.9%, ELG1 genotoxic -7.5% and NPC1 prom act -2.2%.
COc1ccc(N2CC(NC(=O)Cc3cccs3)CC2=O)cc1OC (centres undefined) was read as FLuc modulator -0.6%.
COc1cc(/C=N\NC(=O)c2ccc(Cn3nc([N+](=O)[O-])c(Cl)c3C)o2)ccc1O was read as FLuc modulator inconclusive, uPA surface inh -6.0%, Rab9 prom act -2.4%, ELG1 genotoxic 11.8%, NPC1 prom act -2.5% and SMN2 splice up inconclusive.
Screening Cc1sc(N)nc1-c1ccc(Oc2ccccc2)cc1 returned FLuc modulator 23.9µM*, uPA surface inh -9.8%, Rab9 prom act 29.1%, ELG1 genotoxic inconclusive and NPC1 prom act 17.8%.
Cc1c(C(=O)NCc2ccccc2Cl)sc2nc(-c3ccc(F)cc3)cn12 was read as FLuc modulator 0.5%.
Screening CCC(C)c1ccc(NC(=O)C2CC2)cc1 (centres undefined) returned FLuc modulator 15.1µM*, uPA surface inh -3.5%, Rab9 prom act 29.1%, ELG1 genotoxic inconclusive, NPC1 prom act 16.5% and SMN2 splice up 2.0%.
For O=C(COc1ccccc1)Nc1nnc(S(=O)(=O)N2CCCC2)s1 the results were FLuc modulator 2.1%, uPA surface inh 2.8%, Rab9 prom act -12.0%, ELG1 genotoxic -0.5% and NPC1 prom act -4.7%.
Screening C/C(=N\Nc1ccc(F)cc1F)c1cccs1 returned FLuc modulator 19µM*, Rab9 prom act 22.6%, ELG1 genotoxic inconclusive, NPC1 prom act 5.8% and SMN2 splice up -3.3%.
COc1cccc(C(=O)Nc2ccccc2-c2nnc(-c3ccc(C(C)(C)C)cc3)o2)c1 was read as FLuc modulator 2.4% and SMN2 splice up 9.9%.
Screening COc1cccc2cc(-c3cn4c(n3)sc3cc(F)ccc34)c(=O)oc12 returned FLuc modulator 2.39µM*.
Screening CCOc1ccc(S(=O)(=O)N2CC(=O)Nc3ccccc32)cc1 returned FLuc modulator -1.2%, uPA surface inh -11.4%, Rab9 prom act -1.3%, ELG1 genotoxic -3.9% and NPC1 prom act -26.2%.
COc1cccc(N2CCN(C(=O)c3ccc(Cn4c(=O)[nH]c5cc(OC)c(OC)cc5c4=O)cc3)CC2)c1 was read as FLuc modulator -2.6% and SMN2 splice up -7.2%.
For COC(=O)c1sc(-c2ccc(C(C)(C)C)cc2)cc1NC(=O)CCC(=O)O the results were FLuc modulator 1.51µM*, uPA surface inh inconclusive, Rab9 prom act 26.9%, ELG1 genotoxic inconclusive and NPC1 prom act 23.7%.
